Test results as given in paper PMC4336329 (PLoS ONE, 2015).
In all, about 310,000 compounds went through this assay and about 14,000 (4.5%) showed an effect of 50% or more. Effects have a minus sign here. Only a selection was taken, and strong results are over-represented in it overall.

target: human ether-à-go-go-related gene (hERG) potassium channel (human, UniProt Q12809); assay: primary screen, population patch clamp on CHO cells stably expressing hERG; higher = less effect of the substance
Sequence (Q12809 whole entry, looked up): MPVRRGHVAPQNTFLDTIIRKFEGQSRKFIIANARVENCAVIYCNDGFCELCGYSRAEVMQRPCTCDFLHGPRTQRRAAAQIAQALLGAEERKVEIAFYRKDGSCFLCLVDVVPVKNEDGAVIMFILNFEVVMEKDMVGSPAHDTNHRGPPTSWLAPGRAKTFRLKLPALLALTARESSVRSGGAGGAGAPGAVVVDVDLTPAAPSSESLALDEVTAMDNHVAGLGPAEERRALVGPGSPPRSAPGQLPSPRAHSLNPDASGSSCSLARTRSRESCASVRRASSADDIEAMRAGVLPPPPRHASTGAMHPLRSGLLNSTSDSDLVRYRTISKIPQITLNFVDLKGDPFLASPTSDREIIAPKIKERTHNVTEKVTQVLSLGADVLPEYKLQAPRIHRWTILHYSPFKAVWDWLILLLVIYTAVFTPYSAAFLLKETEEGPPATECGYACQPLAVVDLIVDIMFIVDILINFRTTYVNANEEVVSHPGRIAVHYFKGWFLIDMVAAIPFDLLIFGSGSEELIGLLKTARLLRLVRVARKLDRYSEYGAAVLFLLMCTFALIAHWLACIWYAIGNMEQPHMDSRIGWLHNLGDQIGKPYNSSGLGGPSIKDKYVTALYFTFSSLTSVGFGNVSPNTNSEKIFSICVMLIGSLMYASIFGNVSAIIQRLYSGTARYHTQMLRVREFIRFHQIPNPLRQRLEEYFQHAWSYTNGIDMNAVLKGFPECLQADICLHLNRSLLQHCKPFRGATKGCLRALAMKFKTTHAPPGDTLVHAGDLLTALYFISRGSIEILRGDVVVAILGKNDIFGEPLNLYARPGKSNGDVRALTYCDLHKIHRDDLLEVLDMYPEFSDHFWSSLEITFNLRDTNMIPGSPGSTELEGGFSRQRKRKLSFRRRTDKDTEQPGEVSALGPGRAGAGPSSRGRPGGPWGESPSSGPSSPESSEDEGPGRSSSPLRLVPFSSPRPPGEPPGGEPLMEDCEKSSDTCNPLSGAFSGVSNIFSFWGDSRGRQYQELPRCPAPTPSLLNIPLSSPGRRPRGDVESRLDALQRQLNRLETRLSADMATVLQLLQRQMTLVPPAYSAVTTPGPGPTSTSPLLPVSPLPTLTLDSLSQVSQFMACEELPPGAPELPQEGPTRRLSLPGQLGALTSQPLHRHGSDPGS
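Also: peak tail current of the secondary pulse compared with the same well before compound.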

Compound | hERG current change (%, negative = inhibition) at 10uM [%]
O=C(c1ccc(S(=O)(=O)N2CCOCC2)cc1)N1CCc2ccccc2C1 | -4.25
COc1ccccc1-c1nn(Cc2ccccc2)cc1C(=O)NCC(c1ccco1)N1CCCC1 (stereo not shown) | -64
Cc1cc(NCC2CCCO2)n2c(nc3ccccc32)c1C#N (stereo not shown) | -21.2
CC(NS(=O)(=O)c1ccc(Cl)cc1)C(=O)NCCC1=CCCCC1 (stereo not shown) | -5.41
COc1ccc2c(c1OC)CN(C)CCc1cc3c(cc1C(=O)C2)OCO3 | -81
Cc1ccc(NC(=O)CN2CCC(C(=O)c3ccc(F)cc3)CC2)cc1 | -72.5
Cn1ncnc2c(=O)n(C)c(=O)nc1-2 | -2.67
CC1CN(S(=O)(=O)c2cccs2)CC(C)O1 (stereo not shown) | -3.7
Cc1ccc(Nc2ccc(C(=O)O)cc2[N+](=O)[O-])cc1 | 15.1
O=C(CN(Cc1ccccc1)S(=O)(=O)c1ccc(Br)cc1)NCc1ccco1 | -51.6
CCOC(=O)C1CCCN(CC(O)COc2cccc(C)c2)C1.Cl (stereo not shown) | -23.7
COc1ccc(N(C2CSC2)S(=O)(=O)c2ccccc2)cc1 | 8.52
COc1ccc2c(=O)c3c(=O)n(Cc4ccco4)c(-c4ccc(C)cc4)nc3oc2c1 | -53.3
CC(Cc1cccs1)NC(=O)Nc1ccccc1 (stereo not shown) | 0.115
CC(=O)Nc1ccc(OCc2cccc([N+](=O)[O-])c2)cc1 | 8.84
O=C(c1ccc(Cl)c(S(=O)(=O)N2CCOCC2)c1)N1CCN(Cc2ccccc2)CC1 | -25.3
COc1cccc2cc(-c3csc(NC(=O)CCC(=O)NCCCN4CCC(C)CC4)n3)c(=O)oc12 | -51.9
CCCCn1c(N)c(N(CC(C)C)C(=O)C2CC(=O)N(CCc3ccccc3)C2)c(=O)[nH]c1=O (stereo not shown) | 7.09
c1cc(-c2ccncc2)ccn1 | 20.9
CCOc1ccc(-n2nnnc2-c2nc3ccccc3s2)cc1 | 11.9

Compound | hERG current change (%, negative = inhibition) at 10uM [%]
O=C(O)C1CCN(C(=O)COc2ccc(Br)cc2)CC1 | 38
COC(=O)c1ccccc1NC(=O)c1cccc(COc2ccccc2Cl)c1 | 10.6
COc1ccc(NC(=O)CSc2nnc(-c3ccccc3)n2Cc2ccco2)c(OC)c1 | -26.4
O=C(O)Cc1cn(Cc2cccc(Cl)c2)c2ccccc12 | 12.6
COCCn1nnnc1CN(CCc1ccc(OC)c(OC)c1)Cc1cc2ccc(C)cc2[nH]c1=O | -42.8
Cc1cc(C(F)(F)F)c(C#N)c(SCC(=O)NC2CC2)n1 | -4.11
CCc1c2c(nc3ccc(OC(=O)N4CCC(N5CCCCC5)CC4)cc13)-c1cc3c(c(=O)n1C2)COC(=O)[C@]3(O)CC.Cl.O | 12.8
COCCn1c(SCC(=O)N2CCCc3ccccc32)nc2cccnc21 | -16.5
Cc1cccc(N2CCN(C(=O)Cn3cnc4c3c(=O)n(C)c(=O)n4C)CC2)c1C | -26
Brc1ccc(C2Nc3cccc4cccc(c34)N2)s1 | 7.9
COc1ccc(C(=O)C2CCCN(Cc3ccc4c(c3)OCCO4)C2)cc1F (stereo not shown) | -74.7
CCOC(=O)C1CCN(C(=O)CNC(=O)c2nn(-c3ccc(OC)c(OC)c3)c(=O)c3ccccc23)CC1 | -2.02
CC(=Nc1ccccc1N)c1c(O)n(C)c(=O)n(C)c1=O | 21
COc1ccc(NC(=O)c2c(NC(=O)CCC(=O)O)sc(-c3ccccc3)c2C)cc1 | 5.27
CCCCc1ccc(NC(=O)C(C)CC)cc1 (stereo not shown) | -50.5
Cc1ccccc1NC(=O)CN1C(=O)S/C(=C\c2ccc(-c3cccc(C(=O)O)c3C)o2)C1=O | 23.7
Cc1c(OCC(N)=O)ccc2c(-c3ccccc3)cc(=O)oc12 | 5.53
CCCc1nc2oc3c(OCC)ncnc3c2c2c1COC(C)(C)C2 | -13.2
O=C(CSc1nnc(-c2ccncc2)n1Cc1ccco1)Nc1ccccc1Cl | -36.3
O=C(O)CC(CC(=O)Nc1ccc(-c2ccccc2)cc1)c1ccccc1 (stereo not shown) | 9.93
